The campaign covered roughly 260,000 compounds. About 890 (0.34%) were called active. A call without a number means that no potency is given here. Inconclusive results (about 1%) are left out. This is one part of a sample in which actives are shown more often than they occur. Values without a mark were called inactive. Calls follow the shape of the dose curve; as a rule, active = well fitted activation curve with a large enough effect; inconclusive = small, poorly fitted or top-dose-only effect; inactive = no such curve, though single readings can be large or run the other way.

This is an account of results in PubChem BioAssay AID1631 (National Center for Advancing Translational Sciences (NCATS), 2009).
Potency is read from the fitted curve at half-maximal effect.

Sequence of Pyruvate kinase PKM (Homo sapiens) (P14618 whole entry, looked up, canonical isoform): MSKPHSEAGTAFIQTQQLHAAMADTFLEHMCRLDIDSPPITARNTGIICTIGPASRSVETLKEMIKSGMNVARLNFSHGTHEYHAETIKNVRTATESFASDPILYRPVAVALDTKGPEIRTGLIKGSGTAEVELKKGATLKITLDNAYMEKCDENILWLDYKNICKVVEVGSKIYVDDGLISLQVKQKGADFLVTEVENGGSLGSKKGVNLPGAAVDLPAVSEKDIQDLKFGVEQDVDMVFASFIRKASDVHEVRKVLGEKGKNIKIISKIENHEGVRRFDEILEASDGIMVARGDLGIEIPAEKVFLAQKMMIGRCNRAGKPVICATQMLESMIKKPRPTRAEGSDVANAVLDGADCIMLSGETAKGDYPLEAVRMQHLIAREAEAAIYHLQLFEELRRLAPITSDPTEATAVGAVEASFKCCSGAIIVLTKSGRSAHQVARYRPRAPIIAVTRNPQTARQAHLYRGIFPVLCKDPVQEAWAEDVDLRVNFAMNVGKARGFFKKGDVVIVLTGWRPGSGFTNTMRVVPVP

This assay concerns the target Pyruvate kinase PKM (Homo sapiens) (UniProt P14618). As to the kind of experiment: qHTS Assay for Activators of Human Muscle isoform 2 Pyruvate Kinase. Also: nearly all actives have a fitted effect of over 55% in size. To be noted: purified PKM2, Kinase-Glo ATP luminescence; Potency: activation; series mostly up to 57.5 µM. The method in brief: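 Purified hPK-M2 (>95% pure) converted ADP (0.1 mM final) to ATP with 0.5 mM PEP in 50 mM imidazole pH7.2, KCl, MgCl2, Tween 20, BSA; 1 h at room temperature. ATP detected by Kinase-Glo luminescence.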
Background: In qHTS, concentration-response curves come from the screen itself.
`CCC(C)c1ccc(NC(=S)N2CCCC2)cc1` (centres undefined): the Potency result was “inactive”.
For the compound `CCOc1ccccc1NC(=S)NC(=O)CCc1ccccc1`, the Potency entry is “inactive”.
On the same count and under the same terms, the same measure for `CCC(C)c1ccccc1NC(=O)CN(C)CC(=O)Nc1ccccc1SC` (centres undefined): “inactive”; for `CCOc1cc(-c2cc(-c3ccc(NC(C)=O)cc3)nc(N)c2C#N)ccc1O`: “inactive”; for `Nc1nnc(SCn2nnc3ccccc3c2=O)s1`: “inactive”.
Still for that read-out and setting: next, `O=C(Nc1ccc(Cl)cc1)c1cccc(OC(=S)N2CCOCC2)c1`: “inactive”.
Turning to `CCOc1ccc(NS(=O)(=O)c2ccc(OCC(=O)NCCCOC)cc2)cc1`, the Potency entry was “inactive”.
With `CC1(C(=O)NCCc2c[nH]c3ccccc23)C=CC2(CCCCC2)N1C(=O)c1ccccc1` (centres undefined), the Potency result was “inactive”.
In the case of `COc1ccc(C(=O)NCC(=O)N/N=C/c2cccnc2)cc1`, the activation was 0.538% [at 0.46 µM, 0% is enzyme alone, no compound].
With `C=CC(=O)c1ccc2ccccc2c1`, the Potency was 10 µM (active).
Still for that read-out and setting: next, `Clc1cccc(Cl)c1OCCOCCNCc1ccccc1`: “inactive”; `COCCNc1cc(-c2ccccc2)nc2cc(-c3cccc(F)c3)nn12`: “inactive”; `O=C(NCC1CCCO1)c1cc2c([nH]c3ccccc32)c(-c2ccc(F)cc2)n1` (centres undefined): “inactive”.
With `CN(C(=O)CSc1nncc2ccccc12)C1CCCCC1`, the Potency entry is “inactive”.
Consider `CCc1nnc(NC(=O)c2c(O)c3c([nH]c2=O)CCCC3)s1`, for which the Potency result is “inactive”.
The same measure, in the same setting: next, `CSc1nc2ccc(S(=O)(=O)N3CCc4ccccc43)cc2s1`: 2.24 µM (active).
Consider `CCOC(=O)c1cccc(NC(=O)C2CCN(c3ncnc4c3nc3n4CCCCC3)CC2)c1`, for which the activation is 0.194% [at 0.46 µM, 0% is enzyme alone, no compound].
The same measure, in the same setting: the same measure for `CCOc1ccccc1NC(=S)N1CCN(c2cccc(C)c2C)CC1`: -8.49% [at 11.5 µM, 0% is enzyme alone, no compound]; for `COc1ccc(CNS(=O)(=O)c2cc(-c3cc(C)no3)ccc2C(C)C)cc1`: 2.22% [at 0.46 µM, 0% is enzyme alone, no compound].
Take `Fc1ccc(/C=N/Nc2nc(-c3cccnc3)nc3ccccc23)cc1`: the Potency result was “inactive”.
Turning to `COC(=O)c1ccccc1NC(=O)C1CCN(C(=O)N2CCOc3ccccc32)CC1`, the Potency result was “inactive”.
With `CC(=O)c1cc(C#N)c(SCC(=O)C(C)(C)C)nc1C`, the Potency entry is “inactive”.
The same measure, in the same setting: next, `O=C(Nc1ccc(S(=O)(=O)Nc2ccccn2)cc1)c1ccccc1`: “inactive”; `O=C(NCc1cccs1)C1CCN(S(=O)(=O)c2ccc(Cl)cc2)CC1`: 14.1 µM (active); `CCn1c(SCc2ccccc2)nc2c(c1=O)SCC2`: “inactive”.
In the case of `CC1CCN(C2=NC(=O)/C(=C/c3ccc(O)cc3)S2)CC1`, the activation is -2.26% [at 11.5 µM, 0% is enzyme alone, no compound].
Consider `Cc1ccc(NS(=O)(=O)c2cc3c(cc2C)NC(=O)CO3)cc1`, for which the Potency was 5.62 µM (active).
Regarding `Cc1ccc(NC(=S)Nc2ccc(F)cc2)cc1`, the Potency entry is “inactive”.
As for `O=C(N/N=C/c1cccc(OCc2ccccc2)c1)c1ccc(Br)o1`, the Potency result was “inactive”.
Still for that read-out and setting: the same measure for `CC(=O)N1CCc2c(sc(NC(=O)CCS(=O)(=O)c3ccccc3)c2C#N)C1`: “inactive”.
On the same count and under the same terms, the same measure for `Cc1ccc(CN2CCN(Cc3cn(C)nc3-c3ccccc3)CC2CCO)o1` (centres undefined): “inactive”; for `CC(=O)OCCN(CCCn1c(-c2ccncc2)nc2ccccc21)c1nc(-c2ccc(C)cc2)cs1`: “inactive”.
As for `COc1cccc(CC(=O)Nc2nc(-c3ccc(OC)c(OC)c3)cs2)c1`, the Potency result is “inactive”.
Take `CCC(C)(C)NC(=O)C(c1ccc(O)cc1)N(Cc1ccco1)C(=O)CCC(=O)Nc1ccccn1` (centres undefined): the Potency result is “inactive”.
As for `CCC(=O)Nc1nc(C)c(C(=O)Nc2cccc(Cl)c2)s1`, the Potency entry is “inactive”.
Turning to `CCN(C(=O)C1CCCN(c2nc(-c3ccc(OC)cc3)no2)C1)c1ccc(OC)cc1` (centres undefined), the Potency entry is “inactive”.
The same measure, in the same setting: the same measure for `CCN(C(=O)COc1ccc(C(=O)c2ccccc2)cc1)c1ccccc1`: “inactive”; for `COc1ccc(CCn2c(=N)c(C(=O)NCc3ccco3)cc3c(=O)n4cccc(C)c4nc32)cc1`: “inactive”.
As to `COC(=O)c1[nH]c2cccc(C)c2c1NC(=O)CN1CCCc2ccccc21`, the Potency entry was “inactive”.
Still for that read-out and setting: the same measure for `COc1ccc(-n2nc(C(=O)NCC(=O)N3CCN(c4ccccc4OC)CC3)c3ccccc3c2=O)c(OC)c1`: “inactive”.
On to `CCc1ccc(CNC(=O)C2CCN(c3nnc(C)c4c(C)n(-c5ccc(C)cc5)nc34)CC2)cc1`, for which the activation was -0.982% [at 0.46 µM, 0% is enzyme alone, no compound].
For `CCOc1ccccc1N1C(=O)CC(Sc2nccc(C)n2)C1=O` (centres undefined), the Potency entry was “inactive”.
In the case of `Cc1cc(C)c(SCCc2ccncc2)c(C)c1`, the Potency entry is “inactive”.
On the same count and under the same terms, the same measure for `Cc1noc(C)c1CSCC(=O)N(CCC(C)C)c1c(N)n(Cc2ccccc2)c(=O)[nH]c1=O`: “inactive”.
`Cc1cccc(N2CCN(C(=O)c3cccc(N4C(=O)C5C6C=CC(C6)C5C4=O)c3)CC2)c1C` (centres undefined): the Potency entry is “inactive”.
On the same count and under the same terms, next, `CCOC(=O)C1(Cc2ccccc2C)CCCN(C(=O)c2ccc(COC)o2)C1` (centres undefined): “inactive”; `CCn1cc(CN2CCC(C(=O)Nc3cccc(-c4cccc(Cl)c4)c3)CC2)c(C)n1`: “inactive”; `CCCCC(C(=O)NC(C)(C)C)N(Cc1ccccc1)C(=O)c1snc(C(N)=O)c1N` (centres undefined): “inactive”.
On to `CCSc1nsc(NC(=O)Nc2ccccc2OC)n1`, for which the Potency entry was “inactive”.
Still for that read-out and setting: next, `CC(=O)c1cc2c(cc1NC(=O)Cn1nc(-c3ccc(F)cc3)ccc1=O)OCO2`: “inactive”; `Cn1c(SCC(=O)N2CCCCC2)nc2c(c1=O)SCC2`: “inactive”.
Same read-out and setting: next, `Cc1ccc(S(=O)(=O)c2c(N)n(C)c3nc4ccccc4nc23)cc1`: 12.6 µM (active); `Cc1ccc(C)c(OCc2cc(C(=O)N3CCN(c4cnccn4)CC3)no2)c1`: “inactive”.
Same read-out and setting: next, `COC(=O)COc1ccc(S(=O)(=O)Nc2ccc(NC(C)=O)cc2)cc1`: “inactive”; `Nc1c(Cl)cc(-c2csc(N3CCCC3c3nc4cc(Cl)c(Cl)cc4n3CCOCCO)n2)cc1Cl` (centres undefined): “inactive”; `CCCOC1CCCN(C(=O)c2cc(COc3cncc(Cl)c3)on2)C1` (centres undefined): “inactive”.
Regarding `C/C(=N\NC(=O)c1ccoc1C)c1ccccc1O`, the Potency entry was “inactive”.
In the case of `COc1cccc(Nc2nnc(SCC(=O)N3CC(=O)Nc4ccccc43)s2)c1`, the Potency result is “inactive”.
On the same count and under the same terms, next, `CCS(=O)(=O)Nc1ccc(C2=NN(C(C)=O)C(c3cccs3)C2)cc1` (centres undefined): 4.47 µM (active); `CC/C=C/C(=O)N1CC2(CC(c3cccc(NC(=O)CC)c3)=NO2)C[C@H]1C(N)=O` (some centres undefined): “inactive”.
Still for that read-out and setting: the same measure for `CS(=O)(=O)Nc1ccc(C2=NN(S(C)(=O)=O)C(c3cccs3)C2)cc1` (centres undefined): “inactive”.
As for `CCOc1cc(/C=C(\C#N)c2nc(-c3cccs3)c(NC(C)=O)s2)ccc1O`, the Potency entry is “inactive”.
Still for that read-out and setting: next, `CCCn1c(CCNc2nc(-c3ccc(OC)cc3)cs2)nc2ccccc21`: “inactive”.
Still for that read-out and setting: the same measure for `CN1CCCN(S(=O)(=O)c2ccc3c(c2)OCCO3)CC1`: 3.55 µM (active).
For the compound `O=C(Cc1ccc(Cl)cc1)NC(=S)Nc1ccccc1O`, the Potency result is “inactive”.
On to `O=C(NCc1ccc(Cl)cc1)C1CCN(S(=O)(=O)c2cccs2)CC1`, for which the Potency result is “inactive”.
As to `COc1ccccc1N1CCN(C(=O)CCS(=O)(=O)c2ccc3c(c2)NC(=O)C(C)S3)CC1` (centres undefined), the Potency result is “inactive”.
Still for that read-out and setting: next, `CCC(C)C(=O)Nc1ccccc1N1CCN(c2ccc(F)cc2)CC1` (centres undefined): “inactive”.
On the same count and under the same terms, the same measure for `COc1ccccc1CN1CCN(C(c2ccccc2)c2ccccc2)CC1`: “inactive”.
